“And” between values parts separate entries of the source, which are not always exact repeats. Equal entries are not always repeated. Screen size: about 360,000 compounds; about 8,200 (2.3%) were called active. The full list was thinned out, with actives kept by preference. Unmarked numbers belong to inactive results. No stated cut-off is given here; in the data, active means inhibition above about 27%; inactive means the rest.

Broadly, the inhibition is the drop in the measured response relative to a control, in per cent.

The target of this assay is Fructose-bisphosphate aldolase (Mycobacterium tuberculosis (strain ATCC 25618 / H37Rv)) (UniProt P9WQA3). Briefly: Mtb FBA enzyme inhibitors, primary screen, biochemical, fluorescence, strain H37Rv (AID 588726).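 Further: 0% = vehicle and 100% = reference inhibitor.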 The conditions noted are these: purified M. tuberculosis FBA, fluorescence read-out, at 1 µM, active compounds read high.
Fructose-bisphosphate aldolase (Mycobacterium tuberculosis (strain ATCC 25618 / H37Rv)), sequence (P9WQA3 whole entry, looked up): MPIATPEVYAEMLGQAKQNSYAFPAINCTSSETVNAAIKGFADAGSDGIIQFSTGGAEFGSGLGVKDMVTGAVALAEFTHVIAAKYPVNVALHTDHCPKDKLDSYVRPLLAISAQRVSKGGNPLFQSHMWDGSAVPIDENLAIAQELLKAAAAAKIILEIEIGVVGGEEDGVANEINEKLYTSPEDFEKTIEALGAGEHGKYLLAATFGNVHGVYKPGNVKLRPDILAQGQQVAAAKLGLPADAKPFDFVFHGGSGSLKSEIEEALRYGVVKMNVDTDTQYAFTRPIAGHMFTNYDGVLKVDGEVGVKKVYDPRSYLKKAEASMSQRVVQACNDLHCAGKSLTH
For `CC(C)C(=O)N1CCN(c2nc(-c3ccccc3)c3c(c2C#N)CC(C)(C)OC3)CC1`, the inhibition is 18.4%. With `CCN(CC)S(=O)(=O)c1ccc(NC(=O)c2cccnc2Cl)c(NC(=O)c2cccnc2Cl)c1` the figure was -0.1%; with `CCC(=O)Nc1c(S(=O)(=O)c2ccccc2)c2nc3ccccc3nc2n1Cc1ccccc1`, 71.7% (active).

Turning to `CCN(C(=O)C1CCCN(c2nc(-c3ccc(OC)cc3)no2)C1)c1ccc(OC)cc1` (configuration not stated), the inhibition is -2.44%. The result for `COc1ccc(-c2cn3ccc(C)cc3n2)cc1` reads 70.2% (active). With `Cc1c(OC(C)C(=O)NCC2CCC(C(=O)O)CC2)ccc2c1oc(=O)c1ccccc12` (configuration not stated) the figure was 11.2%. With `O=C(COC(=O)CC1CC2CCC1C2)NC(=O)NC1CCCC1` (configuration not stated) the figure was -0.01%; with `COc1ccc(CCNC(=O)COc2cc(C)cc3oc(=O)c(C)c(C)c23)cc1OC`, 2.14%; with `O=C(CCNC(=O)c1ccc(Br)cc1)NCC(c1ccco1)N1CCCCC1` (configuration not stated), -0.35%.

For `O=C(CN1CCN(S(=O)(=O)c2ccc(F)cc2)CC1)NC1CC1`, the inhibition is 0.31%. The result for `CN(C(=O)c1cc2c(=O)n3ccccc3nc2s1)C1CCCCC1` reads 94.8% (active). With `Cc1ccc(C(CNC(=O)Nc2cccc(C)c2)N2CCN(C)CC2)cc1` (configuration not stated) the figure was 2.29%; with `C=CCn1c(P(C)(=O)O)nc2ccccc21`, 1.11% and 4.28%. With `O=C(NC1CC2CCCC(C1)N2C(=O)N1CCCCC1)C1CCCCC1` (configuration not stated) the figure was 2.38%; with `COc1ccc2[nH]c3nc(SCC(=O)NC4CC4)nnc3c2c1`, -8.79%. Consider `Cc1nn2c(c1-c1ccccc1)N=C(c1ccco1)CC2c1ccccc1` (configuration not stated), for which the inhibition was -3.5%.

Take `CN1CCN(c2ccc([N+](=O)[O-])c(Sc3nc4ccccc4[nH]3)c2)CC1`: the inhibition is -3.38%. The result for `CC(=O)N(C)c1ccc(NC(=O)Nc2cccc3ccccc23)cc1` reads 6.26%. The result for `O=C(NCc1ccco1)c1cccc(-c2ccc3nncn3c2)c1` reads -0.68%; that for `CCc1cc(=O)oc2c(C)c(OCC(=O)N3CC[C@@]4(O)CCCC[C@H]4C3)ccc12`, 36.8% (active); that for `Cc1ccc(S(=O)(=O)NCc2ccc(C(=O)NC3CCC(C)CC3)cc2)cc1` (configuration not stated), -7.12%. The result for `CCOC(=O)c1c(CN2CCOCC2)n(-c2ccccc2)c2ccc(O)cc12` reads -1.31%; that for `COC(=O)c1cc(-c2cccs2)nc2ccccc12`, 31.1% (active). With `O=C1OCCN1C(=O)[C@H]1[C@H](c2ccc(Cl)cc2)C(c2cccc(Cl)c2)=NN1c1ccc(Br)cc1`, the inhibition is 57.4% (active). The result for `Cc1ccc(-n2nc3c(c2NC(=O)c2ccc4c(c2)OCO4)CSC3)c(C)c1` reads 0.86%; that for `O=C(NCCCN1CCOCC1)c1cnn2c(-c3ccccc3)cc(-c3ccccc3)nc12`, 34.3% (active). The result for `Cn1nc(C(C)(C)C)c([N+](=O)[O-])c1C(N)=O` reads 1.86%. The result for `CCN(CC)S(=O)(=O)c1ccc(-c2cn3ccc(C)cc3n2)cc1` reads 140% (active). For `O=c1c2cc([N+](=O)[O-])ccc2nc2n1CCC2`, the inhibition was 3.1%. In the case of `CCOc1ccc(-n2c(SCC(N)=O)nnc2-c2ccco2)cc1`, the inhibition is 0.41%.

Take `Cc1nc(-c2ccc(Cl)cc2)sc1C1(C)CC(c2ccc(Br)cc2)=NO1` (configuration not stated): the inhibition was -1.45%. The result for `CCOC(=O)NN1C(=O)c2ccccc2NC1c1ccccc1O` (configuration not stated) reads 26.2%; that for `COc1ccc2c(C)cc(SCC(=O)NCC3CCCO3)nc2c1` (configuration not stated), 4.79%; that for `O=C(O)C(=Cc1ccccc1[N+](=O)[O-])c1ccccc1`, 3.82%. With `COc1cccc(CN2CCC(C(=O)NC(c3ccc4c(c3)OCO4)c3ccccn3)CC2)c1` (configuration not stated) the figure was 0.6%. With `COc1ccc2sc(-c3ccccc3OC)c(-c3ccc(OCCN4CCCC4)cc3)c2c1` the figure was 0.37%. Take `Cc1cc(Nc2cc(N3CCN(C)CC3)nc(Sc3ccc(NC(=O)C4CC4)cc3)n2)n[nH]1`: the inhibition is 0.5%. The result for `CCc1ccc(OCC(O)CN2CCN(CCO)CC2)cc1` (configuration not stated) reads -0.21%. With `Cc1cc(=O)oc2c(C)c(OCC(=O)NCCc3ccc(S(N)(=O)=O)cc3)ccc12` the figure was 12.6%; with `O=C(CNC(=O)OCc1ccccc1)NC1CCCCNC1=O` (configuration not stated), 0.55%; with `N#Cc1ccccc1S(=O)(=O)N1CCN(Cc2c(O)ccc3ccccc23)CC1`, 2.66%.

Consider `Cc1ccc(-n2c(=O)c(C#N)cc3c(=O)n4ccccc4nc32)cc1C`, for which the inhibition is 67% (active).

For `Cc1nc2ccccc2c(C(=O)O)c1-c1ccccn1`, the inhibition was -2.32%. With `Cc1cc(-c2ccccc2)nc(N2CCC(C(=O)NC34CC5CC(CC(C5)C3)C4)CC2)n1` the figure was 170% (active). For `CCOC(=O)c1cnc2sccn2c1=O`, the inhibition is 20.1%. The result for `Cc1cccn2c(=O)c3cc(C(=O)NC4CCCCC4)sc3nc12` reads 9.42%; that for `C[C@H]1CN([C@@H](C)CO)C(=O)c2cc(Br)cnc2O[C@H]1CN(C)S(=O)(=O)c1cccs1`, 27.8% (active); that for `O=C(COc1ccc2ccc(=O)oc2c1)NCC(O)c1ccccc1` (configuration not stated), 15.9%. `O=C(O)CCCn1c(=O)c2cccn2c2ccc(F)cc21`: the inhibition was 6.9%.

Regarding `Clc1cccc(Cc2c(-c3cccc(Cl)c3)nc3ccc(Cl)cn23)c1`, the inhibition is 6.59%. With `CCCCC(NC(=O)c1cccc(Br)c1)C(=O)O` (configuration not stated) the figure was 3.7%; with `CC1(C)Cc2cccc(OCC(=O)N3CCN(c4ccc([N+](=O)[O-])cc4)CC3)c2O1`, -5.39%. Turning to `O=C(NCCN1CCOCC1)c1c(F)c(F)c(F)c(F)c1F`, the inhibition was -2.22%. With `CS(=O)(=O)Nc1cccc(C2=NN(C(=O)c3cccc(F)c3)C(c3cccs3)C2)c1` (configuration not stated) the figure was 5.49%; with `CCOC(=O)N1CCC(NC(=O)Cn2cc3c(n2)CCCCC3)CC1`, 3.04%; with `Cc1ccc2[nH]c(=O)c(-c3nc4c(C)cccn4c3NCc3ccco3)cc2c1`, 4.83%. The result for `O=C1NC(c2cc3c(cc2Cl)OCO3)Oc2ccccc21` (configuration not stated) reads 0.96%; that for `O=C(COc1ccc(Cl)cc1)Nc1ccc2oc(=O)ccc2c1`, 2.76%. With `CCCCn1c(N)c(N(CC(C)C)C(=O)c2cnc(C)cn2)c(=O)[nH]c1=O` the figure was 0.47%; with `O=C1OCCN1C(=O)[C@H]1[C@H](c2ccc(F)cc2)C(c2ccccc2)=NN1c1ccc(Br)cc1`, 42.2% (active). Take `C[N+]1(CCNC(=O)/C=N/O)CCCCC1`: the inhibition was 4.51%.

As for `Cc1ccccc1N1CCN(CCCN2C(=O)C3CCCCN3C2=O)CC1` (configuration not stated), the inhibition is 0.31%.

Turning to `COc1cc(Br)cc(/C=N/c2ncn[nH]2)c1O`, the inhibition was -0.39%. With `CN1CCC[C@@H]1CCO[C@](C)(c1ccccc1)c1ccc(Cl)cc1` the figure was -4.31%. The result for `O=C(c1cc(-c2ccc(Cl)s2)nc2ccccc12)N1CCOCC1` reads 93.6% (active); that for `CCCc1nc2sc3c(c2c(=O)n1NC(=O)CCCl)CCCC3`, -0.17%. As for `Cc1oc2c(C)c3oc(=O)c(CC(=O)N[C@@H](CC(C)C)C(=O)N[C@@H](Cc4ccccc4)C(=O)O)c(C)c3cc2c1C`, the inhibition was 14.5%. The result for `COc1ccc(C2(O)C(=O)Nc3ccccc32)cc1` (configuration not stated) reads 1.93%; that for `CCCCn1c(N)c(N(Cc2ccccc2OC)C(=O)COc2cc(C)ccc2Cl)c(=O)[nH]c1=O`, 1.47%. With `CN(CCc1ccccn1)C1CCCN(S(=O)(=O)c2ccccc2Cl)C1` (configuration not stated) the figure was -1.97%; with `COc1ccc(NC(=O)N2CCCC(C(=O)Nc3ccccc3OC)C2)cc1` (configuration not stated), 1.71%; with `O=C(COc1ccc2c(c1)CCC2)N1CCN(c2ccc(F)cc2)CC1`, -1.29%. The result for `CCCCN=C(N)/C(C(=O)OCC)=C(\O)c1ccc(OC)cc1` reads -0.66%; that for `COCCNc1ncnc2c1ncn2[C@H]1CN(Cc2ccc(OC)cc2)C[C@@H](CO)O1`, 1.53%; that for `CCN(CC)C(=O)Oc1ccc(NC(=O)N2CCOCC2)cc1`, -0.07%. As to `COc1cccc(N(CC(=O)NC2CCCC2)C(=O)Cn2nnc(-c3ccc(C)o3)n2)c1`, the inhibition was 2.95%. The result for `CCc1cccc2c(=O)c(C(=O)NCCCOC)c[nH]c12` reads 1.41%; that for `Cc1ccc(NC(=O)C2(N3CCC3=O)CCCCC2)cc1`, -1.03%. Regarding `Cc1cc(C)c2c(c1)NP(=S)(c1ccccc1)N2` (configuration not stated), the inhibition is 34.4% (active).

With `O=C(O)c1cccc(S(=O)(=O)N2CC=C(c3ccccc3)CC2)c1`, the inhibition was 0.87%. The result for `NS(=O)(=O)c1cc(C(=O)OCC(=O)NNC(=O)c2ccccc2)ccc1Cl` reads -1.72%; that for `CCc1ccc(OCC(=O)N(Cc2ccccc2)C2CCS(=O)(=O)C2)cc1` (configuration not stated), 4.66%. With `CCc1ccc(Nc2ncc3c(n2)CC(c2ccco2)CC3=O)cc1` (configuration not stated) the figure was 8.11%. The result for `CC(C)C(C)(C#N)NC(=O)CSc1nc2scc(-c3ccccc3)c2c(=O)[nH]1` (configuration not stated) reads -1.25%. Take `CC(=O)c1cccc(NC(=O)COc2ccc(S(=O)(=O)N3CCOCC3)cc2)c1`: the inhibition was -1.21%. With `CC(C)(C)NS(=O)(=O)c1ccc(NC(=O)C2CCCO2)cc1` (configuration not stated) the figure was 0.12%; with `O=C(CCc1n[nH]c(=O)[nH]c1=O)N/N=C/c1ccc(Br)o1`, 4.62%.

Take `CCOc1ccc(C(=O)NC(=S)Nc2ccc(N3CCOCC3)c(Cl)c2)cc1[N+](=O)[O-]`: the inhibition is 11%. For the compound `N#Cc1nc(COc2ccc(Cl)cc2)oc1N1CCCC1`, the inhibition was -2.71%. Take `CCSc1nnc(-c2cc3c(s2)-c2ccccc2CC3)o1`: the inhibition is 61.2% (active). The result for `COc1ccc2c(c1)CCc1cn3ncc(C#N)c3nc1-2` reads 522% [above what the read-out allows, likely interference] (active); that for `CSc1c(SCc2ccccc2)cnn(Cc2ccccc2)c1=O`, -0.17%.

Values taken from PubChem BioAssay AID588726 (The Scripps Research Institute Molecular Screening Center, 2011).
